The panel holds about 83,000 compounds, 20% with a hit somewhere; the sample as a whole holds those more often.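 For each line, cells grew in 96-well plates with the test compound present at a single concentration for 48 hours.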 A number with no mark means an inactive call. Activity calls are given as the source filed them. How the source made its calls: active means growth percent below 10; inactive means the rest.

In PubChem BioAssay (NCI) one finds growth data, which are given here for eight compounds.

Test in all cases: NCI-60 one-dose screen, 48 h (100 = growth as untreated, 0 = no growth, -100 = all killed)
Holding throughout (conditions): 10 µM unless noted

The test system of test [1] is SK-MEL-2 melanoma.
Test [2] relates to EKVX NSCLC.
Test [3] has as its system SN12C renal.
Test [4] deals with UO-31 renal.
For test [5], the system named is TK-10 renal.
Test [6] relates to ACHN renal.
Test [7] has as its system CAKI-1 renal.
The test system of test [8] is A498 renal.
In test [9] the test system is CCRF-CEM leukemia.
Test [10] deals with MOLT-4 leukemia.
Test [11] deals with SR leukemia.
In test [12] the test system is RPMI-8226 leukemia.
The test system of test [13] is OVCAR-8 ovarian.
For test [14], the system named is OVCAR-5 ovarian.
Test [15] concerns OVCAR-4 ovarian.
The test system of test [16] is SK-OV-3 ovarian.
Test [17] has as its system IGROV1 ovarian.
Test [18] relates to OVCAR-3 ovarian.
For test [19], the system named is HS 578T breast.
Test [20] has as its system NCI/ADR-RES ovarian.

Take `Cc1ccc2c(c1)n([O-])c1cc(Cl)ccc1[n+]2=O`: the growth is 92.5% in test [1]; 94.6% in [2]; 100% in test [3]; 88.9% in [4]; 130% in test [5]; 114% in [6]. Also, the growth in test [7] was 111%; in test [8], 87.9%; in test [9], 34.9%; in test [10], -9.08% (active); in test [11], 5.98% (active); in test [12], 104%. Besides, the growth in test [13] was 108%; in test [14], 102%; in test [15] it was 82.6%; in [16] it was 122%; in [17], 101%; in test [18], 92.6%. In addition, the values for the growth in test [19] and in test [20] were 135% and 104%, respectively.
With `C=C(C[n+]1ccccc1)[C@@H]1CC[C@]2(C(=O)OC)CC[C@]3(C)[C@H](CC[C@@H]4[C@@]5(C)CC[C@H](O)C(C)(C)[C@@H]5CC[C@]43C)[C@@H]12`, the growth was 100% in [1]; 104% in test [2]; 95.4% in test [3]; 74% in [4]; 113% in [5]; 96.5% in test [6]. Moreover, the growth is 90.6% in [7]; 123% in test [8]; 99% in [9]; 101% in test [10]; 108% in test [11]; 91.1% in test [12]. Moreover, the growth is 102% in test [13]; 102% in [14]; 99.7% in [15]; 95% in test [16]; 98% in [17]; 108% in [18]. The growth in test [19] is 101%; in test [20], 103%.
Regarding `C[C@]12C[C@@H](c3ccoc3)OC(=O)[C@@H]1CC[C@]1(C)[C@@H]2CC[C@@H](O)[C@]1(C)O`, the growth in [1] is 74.7%; in test [2], 57.5%; in [3], 64.1%; in test [4], 75.5%; in [5] it was 65%; in [6], 76.1%. Also, the growth in test [7] was 88.2%; in test [8] it was 19.8%; in test [9], 69.3%; in test [10] it was 67.3%; in test [11] it was 74.5%; in [12] it was 101%. For the same compound, the growth in test [13] was 104%; in test [14], 137%; in test [15] it was 128%; in test [16], 105%; in [17], 102%; in test [18], 112%. The growth in test [19] was 81.1%; in test [20] it was 104%.
Regarding `CCOC(=O)C(Cc1cc(I)c(O)c(I)c1)NC(=O)c1ccccc1` (stereo not given), the growth in test [1] was 97.6%; in test [2], 101%; in test [3], 97.6%; in test [4], 92.2%; in [5] it was 88.4%; in test [6] it was 93.5%. For the same compound, the growth is 95.7% in [7]; 78.7% in test [8]; 95.3% in test [9]; 91.5% in [10]; 88.9% in test [11]; 89.5% in test [12]. The growth was 97.7% in test [13]; 96.1% in test [14]; 108% in test [15]; 94.1% in [16]; 99% in test [17]; 108% in [18]. Further, the values for the growth in test [19] and in test [20] were 87% and 106%, respectively.
Regarding `CCCCCCCCCC(=O)Oc1ccc(/C(=C(/C)c2ccccc2)c2ccc(OCCN3CCCC3)cc2)cc1`, the growth is -31.5% (active) in test [1]; 44.1% in test [2]; 44.8% in test [3]; 7.66% (active) in test [4]; 43% in [5]; 35.2% in test [6]. Moreover, the growth in test [7] is 1.34% (active); in test [8] it was 1.68% (active); in test [9], 13.1%; in [10], 2.39% (active); in [11], -25.7% (active); in test [12], -21.8% (active). Besides, the growth in test [13] is 54.5%; in test [14], 54.4%; in [15], 32.6%; in test [16], 33.9%; in test [17], 44.6%; in test [18] it was 42.9%. For the same compound, the values for the growth in test [19] and in test [20] were 11.9% and 28%, respectively.
`CCCC(=O)Oc1ccc(/C(=C(/CC)Cc2ccccc2)c2ccc(OCCN3CCCC3)cc2)cc1`: the growth is 103% in test [1]; 81.4% in [2]; 99.4% in [3]; 66.5% in [4]; 87.8% in [5]; 87.3% in test [6]. Besides, the growth was 85.2% in [7]; 71.9% in [8]; 84.4% in test [9]; 51.6% in test [10]; 1.36% (active) in [11]; 33.3% in test [12]. In addition, the growth in test [13] is 96.4%; in test [14], 84.2%; in test [15], 68.4%; in [16], 97%; in test [17], 74%; in [18] it was 74.1%. The growth in test [19] was 82.7%; in test [20], 69.9%.
`O=C(Cc1ccccc1)c1ccc(Cl)cc1`: the growth in test [1] was 99%; in [2], 87.4%; in test [3] it was 89%; in [4], 111%; in test [5] it was 99.5%; in test [6], 103%. Also, the growth is 75.2% in test [7]; 90.9% in [8]; 99.1% in test [9]; 84.2% in test [10]; 96.7% in test [11]; 160% in [12]. The growth in [13] was 103%; in test [14], 83.2%; in [15], 107%; in [16] it was 107%; in test [17], 105%; in test [18], 111%. Also, the growth was 120% in test [19] and 96.6% in [20].
In the case of `CCN(CC)CCCNc1cc(OC)cc2nc3cc(Cl)ccc3nc12`, the growth in [1] is 3.9% (active); in test [2] it was 0.555% (active); in test [3], 13.1%; in test [4], -86.7% (active); in test [5] it was -15.5% (active); in test [6] it was 3.95% (active). The growth was -78.7% (active) in test [7]; 14.3% in test [8]; 19.9% in test [9]; -26.2% (active) in test [10]; -34.6% (active) in test [11]; -14.3% (active) in test [12]. In addition, the growth was -8.47% (active) in test [13]; -39.3% (active) in test [14]; -11% (active) in [15]; 6.29% (active) in test [16]; -29.9% (active) in [17]; -48.9% (active) in test [18]. Besides, the results for the growth in test [19] and in test [20] were 23.3% and -50.2% (active), respectively.
